Assay results from PubChem BioAssay AID1159577 (Broad Institute, 2015).
Among all 1,300 compounds or so, about 240 (18%) were called active. Roughly 8% stayed inconclusive and do not appear here. The rule behind the calls is not given here. The list is a sample of the results. Potency and affinity values are given separately.

Test: HepG2 cell cytotoxicity, dose response, cytotoxicity control, cherry-picked samples (AID 1159577);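 note: 0% = neutral control wells and -100% = positive control wells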
Settings: HepG2 cytotoxicity counterscreen, plate reader; series mostly up to 19.5 µM; activity change, negative = cytotoxicity: at the top concentration
In the case of COc1ccc(NC(=O)N(C)C[C@H]2Oc3ccc(NC(=O)Nc4ccc(C(F)(F)F)cc4)cc3CC(=O)N([C@H](C)CO)C[C@@H]2C)cc1, the “activity change, negative = cytotoxicity” value is reported as -8.84% (inactive).
With C[C@H]1CN([C@@H](C)CO)C(=O)Cc2cc(NC(=O)Nc3ccc(C(F)(F)F)cc3)ccc2O[C@@H]1CN(C)C(=O)Nc1ccc2c(c1)OCO2 the “activity change, negative = cytotoxicity” value was -8.1% [at 21 µM] (inactive).
In the case of C[C@@H]1CN([C@@H](C)CO)C(=O)Cc2cc(NC(=O)Nc3ccccc3)ccc2O[C@H]1CN(C)CC1CC1, the “activity change, negative = cytotoxicity” value is reported as 0.37% (inactive).
In the case of C[C@H](CO)N1C[C@H](C)[C@@H](CN(C)C(=O)Nc2ccc3c(c2)OCO3)Oc2ccc(NC(=O)Nc3ccc(C(F)(F)F)cc3)cc2CC1=O, the “activity change, negative = cytotoxicity” value is reported as 12.4% (inactive).
For C[C@H](CO)N1C[C@H](C)[C@@H](CN(C)C(=O)Nc2ccc(F)cc2)Oc2ccc(NC(=O)Nc3ccc(C(F)(F)F)cc3)cc2CC1=O, the “activity change, negative = cytotoxicity” value was -22.5% (inactive).
In the case of C[C@H](CO)N1C[C@H](C)[C@H](CN(C)CC2CC2)Oc2ccc(NC(=O)Nc3ccccc3)cc2CC1=O, the “activity change, negative = cytotoxicity” value is reported as 2.58% [at 21 µM] (inactive).
In the case of O=C(c1cccc(F)c1)N1CC(=O)N2[C@H](C1)[C@@H](c1ccc(-c3cccnc3)cc1)[C@@H]2CO, the “activity change, negative = cytotoxicity” value is reported as 2.49% (inactive).
For COCC(=O)N1CCC2(CC1)CN(Cc1cccc(OC)c1)[C@@H](CO)c1[nH]c3cc(OC)ccc3c12, the “activity change, negative = cytotoxicity” value was 15% (inactive).
With C[C@@H]1CN([C@@H](C)CO)C(=O)c2cccc(NC(=O)c3nc4ccccc4s3)c2O[C@@H]1CN(C)C(=O)Nc1cccc2ccccc12 the “activity change, negative = cytotoxicity” value was -14.3% (inactive).
For Cc1ccc(-c2ccc3c(c2)O[C@@H](CN(C)C(=O)C2CCCCC2)[C@H](C)CN([C@H](C)CO)S3(=O)=O)cc1, the “activity change, negative = cytotoxicity” value was -16.9% (inactive).
For N#Cc1cccc(-c2ccc3c(c2)[C@H]2[C@H](CCN2C(=O)c2ccncc2)[C@H](CO)N3)c1, the “activity change, negative = cytotoxicity” value was 11.3% (inactive).
For COc1ccc2c3c(n(C)c2c1)[C@@H](CO)NCC31CCN(Cc2ccc(-c3ccccn3)cc2)CC1, the “activity change, negative = cytotoxicity” value was -21.1% (inactive).
For COc1ccc2c3c(n(C)c2c1)[C@H](CO)N(C(=O)Nc1ccc(F)cc1)CC31CCN(Cc2ccccn2)CC1, the “activity change, negative = cytotoxicity” value was 1.75% (inactive).
In the case of COc1cccc(CN2CC3(CN(Cc4ccccn4)C3)c3c([nH]c4cc(OC)ccc34)[C@@H]2CO)c1, the “activity change, negative = cytotoxicity” value is reported as -13.1% (inactive).
With COc1cccc(CN2CC3(CN(Cc4ccccn4)C3)c3c([nH]c4cc(OC)ccc34)[C@H]2CO)c1 the “activity change, negative = cytotoxicity” value was 8.96% (inactive).
For COc1ccc(S(=O)(=O)N(C)C[C@@H]2OCc3ccccc3-c3c(n(C)c4ccccc34)C(=O)N([C@H](C)CO)C[C@H]2C)cc1, the “activity change, negative = cytotoxicity” value was 3.61% (inactive).
With C[C@@H]1CN([C@@H](C)CO)C(=O)c2c(c3ccccc3n2C)-c2ccccc2CO[C@H]1CN(C)S(=O)(=O)c1ccc(C(F)(F)F)cc1 the “activity change, negative = cytotoxicity” value was -12.8% (inactive).
For O=C(c1ccccn1)N1CC[C@H]2[C@H](CO)Nc3ccc(-c4ccccc4)cc3[C@H]21, the “activity change, negative = cytotoxicity” value was -7.67% [at 21 µM] (inactive).
With CCC(=O)N1CCC2(CC1)CN(Cc1ccc(Cl)cc1)[C@H](CO)c1[nH]c3cc(OC)ccc3c12 the “activity change, negative = cytotoxicity” value was 18.2% (inactive).
In the case of Cc1ccccc1-c1ccc(C2[C@H]3CNC[C@@H]2N3S(=O)(=O)c2cccc(F)c2)cc1 (some centres undefined), the “activity change, negative = cytotoxicity” value is reported as -5.53% (inactive).
With CC(C)NC(=O)N1[C@H](C#N)[C@H](c2ccc(C#CC3CCCCC3)cc2)[C@@H]1CO the “activity change, negative = cytotoxicity” value was -21.3% (inactive).
In the case of N#C[C@@H]1[C@@H](c2ccc(C#Cc3ccc(F)cc3)cc2)[C@H](CO)N1C(=O)C1CCCC1, the “activity change, negative = cytotoxicity” value is reported as -33.8% (inactive).
In the case of N#C[C@@H]1[C@H](c2ccc(C#CC3CCCCC3)cc2)[C@H](CO)N1C(=O)Nc1ccc(F)cc1, the “activity change, negative = cytotoxicity” value is reported as -17.3% [at 21 µM] (inactive).
With N#C[C@@H]1[C@@H](c2ccc(C#CC3CCCCC3)cc2)[C@H](CO)N1C(=O)Nc1ccc(F)cc1 the “activity change, negative = cytotoxicity” value was -16.3% (inactive).
In the case of OC[C@@H]1[C@@H](c2ccccc2)C2(CN(CCC(F)(F)F)C2)N1Cc1ccccc1, the “activity change, negative = cytotoxicity” value is reported as -1.13% [at 21 µM] (inactive).
With O=C(C[C@@H]1C[C@H]2c3cc(NC(=O)Nc4ccccc4)ccc3O[C@H]2[C@H](CO)O1)NCc1ccccc1 the “activity change, negative = cytotoxicity” value was -34.5% (inactive).
In the case of O=C(c1cccnc1)N1CC(=O)N2[C@H](C1)[C@@H](c1ccc(-c3cccnc3)cc1)[C@@H]2CO, the “activity change, negative = cytotoxicity” value is reported as 2.75% (inactive).
For CN1c2ccc(-c3ccccc3)cc2[C@@H]2[C@@H](CCN2C(=O)c2ccccc2)[C@H]1CO, the “activity change, negative = cytotoxicity” value was 4.78% (inactive).
In the case of CCS(=O)(=O)N1CC(=O)N2[C@H](CO)[C@@H](c3ccc(-c4ccccc4F)cc3)[C@@H]2C1, the “activity change, negative = cytotoxicity” value is reported as 5.53% (inactive).
With COc1ccc(NC(=O)N2CCCCN3[C@H](CO)[C@H](c4ccc(-c5ccccc5F)cc4)[C@@H]3C2)cc1 the “activity change, negative = cytotoxicity” value was -16.4% (inactive).
In the case of CCS(=O)(=O)N1CCCCN2[C@H](CO)[C@@H](c3ccc(-c4cccc(C#N)c4)cc3)[C@@H]2C1, the “activity change, negative = cytotoxicity” value is reported as 7.54% (inactive).
In the case of Cc1cccc(S(=O)(=O)N2CCCCN3[C@H](C2)[C@@H](c2ccc(-c4cccnc4)cc2)[C@@H]3CO)c1, the “activity change, negative = cytotoxicity” value is reported as 22.7% (inactive).
In the case of N#C[C@@H]1[C@H](c2ccccc2/C=C/c2ccccc2)[C@H](CO)N1S(=O)(=O)c1ccc(F)cc1, the “activity change, negative = cytotoxicity” value is reported as -7.03% (inactive).
For CCCC(=O)Nc1ccc2c(c1)OC[C@@H](C)N(Cc1cccc(F)c1)C[C@@H](C)[C@H](OC)CN(C)C2=O, the “activity change, negative = cytotoxicity” value was 13.8% (inactive).
With CC(C)NC(=O)N1[C@H](CO)[C@@H](c2ccccc2)C12CN(Cc1ccc(Cl)cc1)C2 the “activity change, negative = cytotoxicity” value was -15.9% (inactive).
For CO[C@H]1CN(C)C(=O)c2cc(NC(=O)Cc3ccccc3)ccc2OC[C@H](C)N(C(=O)c2ccccc2F)C[C@H]1C, the “activity change, negative = cytotoxicity” value was -0.533% (inactive).
For CCCNC(=O)Nc1ccc2c(c1)OC[C@H](C)N(Cc1ccc(-c3ccccn3)cc1)C[C@H](C)[C@H](OC)CN(C)C2=O, the “activity change, negative = cytotoxicity” value was 14.3% (inactive).
In the case of COc1cccc(S(=O)(=O)N2CCC3(CC2)CN[C@H](CO)c2[nH]c4cc(OC)ccc4c23)c1, the “activity change, negative = cytotoxicity” value is reported as 3.97% [at 21 µM] (inactive).
For C[C@@H]1CN([C@H](C)CO)S(=O)(=O)c2ccc(C#Cc3ccccc3)cc2O[C@H]1CN(C)C(=O)C1CC1, the “activity change, negative = cytotoxicity” value was -11.3% (inactive).
With CO[C@@H]1CN(C)C(=O)c2ccc(NC(=O)c3ccc4c(c3)OCO4)cc2OC[C@@H](C)N(Cc2ccc3c(c2)OCO3)C[C@H]1C the “activity change, negative = cytotoxicity” value was 21.5% (inactive).
For COc1ccc2c3c([nH]c2c1)[C@@H](CO)N(Cc1cc(F)ccc1F)CC31CCN(C(=O)C2CCC2)CC1, the “activity change, negative = cytotoxicity” value was 1.16% (inactive).
In the case of CCS(=O)(=O)N1CCCCN2[C@H](CO)[C@H](c3ccc(-c4cccc(C#N)c4)cc3)[C@@H]2C1, the “activity change, negative = cytotoxicity” value is reported as -8.99% (inactive).
With CCS(=O)(=O)N1CCCCN2[C@H](CO)[C@H](c3ccc(-c4cccc(C#N)c4)cc3)[C@H]2C1 the “activity change, negative = cytotoxicity” value was -1.59% (inactive).
With O=C(c1cnccn1)N1CC(=O)N2[C@@H](CO)[C@H](c3ccc(C#CCc4ccccc4)cc3)[C@@H]2C1 the “activity change, negative = cytotoxicity” value was -3.35% (inactive).
